Measurements taken from PubChem BioAssay (EPA / NIEHS).
Activity calls are given as the source filed them. The calls were made as follows: active = hit-call score of the fitted dose curve at least 0.9, where 1 is the maximum; inactive = score below 0.9.

Read-out: Cytochrome P450 (CYP1A2), CYP1A2 (gene 1544)
Assay: LTEA_HepaRG_CYP1A2: Life Technologies and Expression Analysis (LTEA) Assay for Cytochrome P450 (CYP1A2) using HepaRG (AID 2283479);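 as to AC50: TaqMan qRT-PCR transcript level normalized to ACTB GAPDH and POLR2A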
Conditions: mRNA level, 48 h; actives raise or lower the signal
Method in brief: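 CYP1A2 transcript induction or loss, quantified by Fluidigm qRT-PCR against three housekeeping genes, was fitted bidirectionally against 0.5% DMSO controls. Human HepaRG cells received eight half-log concentrations from 100 uM over 48 h.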

Row | Compound | outcome | AC50
1 | CSc1nc(NC(C)C)nc(NC(C)C)n1 | inactive | –
2 | COP(=O)(OC)OC(Br)C(Cl)(Cl)Br (centres undefined) | – | 26.3 µM (active)
3 | CC(=NC#N)N(C)Cc1ccc(Cl)nc1 | inactive | –
4 | CN1COCN(Cc2cnc(Cl)s2)C1=N[N+](=O)[O-] | inactive | –
5 | COc1ccc(C(=CC(=O)N2CCOCC2)c2ccc(Cl)cc2)cc1OC | inactive | –
6 | CNC(=O)ON=C(C)SC | inactive | –
7 | CCOP(=S)(OCC)SCCSCC | inactive | –
8 | CCOP(=O)(OCC)Oc1cc(C)nc(C(C)C)n1 | inactive | –
9 | CCC(CC)Nc1c([N+](=O)[O-])cc(C)c(C)c1[N+](=O)[O-] | inactive | –
10 | CCOP(=S)(OCC)Oc1ccc([N+](=O)[O-])cc1 | – | 15.1 µM (active)
11 | CC(C1CC1)C(O)(Cn1cncn1)c1ccc(Cl)cc1 (centres undefined) | inactive | –
12 | CNC(=O)ON=C(SC)C(=O)N(C)C | inactive | –
13 | CNC(=O)Oc1cccc2c1OC(C)(C)O2 | inactive | –
14 | CCc1cnc(C2=NC(C)(C(C)C)C(=O)N2)c(C(=O)O)c1 (centres undefined) | inactive | –
15 | Cc1cc(C2CC2)nc(Nc2ccccc2)n1 | – | 91.5 µM (active)
16 | CCCSP(=O)(OCC)SCCC | inactive | –
17 | COc1cc(OC)nc(Sc2cccc(Cl)c2C(=O)O)n1 | inactive | –

Row | Compound | outcome | AC50
18 | CC1(C(=O)Nc2ccc(O)c(Cl)c2Cl)CCCCC1 | inactive | –
19 | CSc1nnc(C(C)(C)C)c(=O)n1N | inactive | –
20 | CCC(=O)Nc1ccc(Cl)c(Cl)c1 | – | 33 µM (active)
21 | CCOP(=O)(NC(C)C)Oc1ccc(SC)c(C)c1 (centres undefined) | inactive | –
22 | CC1=NNC(=O)N(/N=C/c2cccnc2)C1 | – | 6.84 µM (active)
23 | CSC1=N[C@@](C)(c2ccccc2)C(=O)N1Nc1ccccc1 | – | 25.4 µM (active)
24 | CC(Oc1cccc(Cl)c1)C(=O)O (centres undefined) | inactive | –
25 | CCCCOC(=O)c1ccccc1C(=O)O | – | 32.8 µM (active)
26 | CON=C(C(=O)OC)c1ccccc1CON=C(C)c1cccc(C(F)(F)F)c1 | inactive | –
27 | C#CC(C)(C)NC(=O)c1cc(Cl)cc(Cl)c1 | – | 50 µM (active)
28 | CC[C@H](C)[C@H]1O[C@]2(C=C[C@@H]1C)C[C@@H]1C[C@@H](C/C=C(\C)[C@@H](O[C@H]3C[C@H](OC)[C@@H](O[C@H]4C[C@H](OC)[C@@H](NC)[C@H](C)O4)[C@H](C)O3)[C@@H](C)/C=C/C=C3\CO[C@@H]4[C@H](O)C(C)=C[C@@H](C(=O)O1)[C@]34O)O2 | inactive | –
29 | Nc1c(Cl)cc([N+](=O)[O-])cc1Cl | – | 13 µM (active)
30 | CC(C)N(C(=O)SCC(Cl)=C(Cl)Cl)C(C)C | – | 73.5 µM (active)
31 | Cc1nn(-c2cc(NS(C)(=O)=O)c(Cl)cc2Cl)c(=O)n1C(F)F | inactive | –
32 | C[Si](Cn1cncn1)(c1ccc(F)cc1)c1ccc(F)cc1 | – | 85.6 µM (active)
33 | CNc1cnn(-c2cccc(C(F)(F)F)c2)c(=O)c1Cl | – | 6.1 µM (active)
34 | C#CCC1=C(C)C(OC(=O)C2C(C=C(C)C)C2(C)C)CC1=O (centres undefined) | inactive | –
